About 83,000 compounds went through this panel and 20% of them were active in at least one assay; those are over-represented in the sample as a whole.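 The test compound was applied at a single concentration to cells in 96-well plates for 48 hours, and percent growth was recorded.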 Values without a mark were called inactive. Calls of active or inactive are those of the source. The calls were made as follows: active = growth percent below 10; inactive = the rest.

What all share (test): NCI-60 one-dose screen, 48 h (100 = growth as untreated, 0 = no growth, -100 = all killed)
One assay concerns NCI-H23 lung. The settings on record: 10 µM unless noted.
The subject of another assay is NCI-H226 lung. The following applies: 10 µM unless noted.
The next assay concerns NCI-H322M lung. The settings on record: 10 µM unless noted.
Another assay deals with NCI-H460 lung. The following applies: 10 µM unless noted.
A further assay concerns HOP-92 NSCLC. The settings on record: 10 µM.
For the next assay, the system named is NCI-H522 lung. The following applies: 10 µM.
In a further assay the test system is A549/ATCC NSCLC. The settings on record: 10 µM unless noted.
The test system of the next assay is 786-0 renal. The settings on record: 10 µM unless noted.
Another assay relates to COLO 205 colon. The settings on record: 10 µM unless noted.
The subject of the next assay is DU-145 prostate. The settings on record: 10 µM unless noted.
Another assay deals with K-562 leukemia. The settings on record: 10 µM unless noted.
In the next assay the test system is MALME-3M melanoma. The following applies: 10 µM unless noted.
For a further assay, the system named is MDA-MB-231 breast. The following applies: 10 µM unless noted.
A further assay has as its system RXF 393 renal. The following applies: 10 µM unless noted.
A further assay has as its system SF-268 CNS. The following applies: 10 µM unless noted.
The next assay has as its system SF-295 CNS. The following applies: 10 µM unless noted.
The next assay relates to SF-539 CNS. The settings on record: 10 µM unless noted.
Another assay has as its system UACC-257 melanoma. The following applies: 10 µM unless noted.
Another assay deals with M14 melanoma. The settings on record: 10 µM unless noted.

Regarding `CCCCCCCCCC[N+](C)(C)C`, the growth with NCI-H23 lung is 28.8%; with NCI-H226 lung, 45%; with NCI-H322M lung, 75.6%; with NCI-H460 lung, 13%; in the assay on HOP-92 NSCLC it was -24.5% (active); in the assay with NCI-H522 lung, 18.1%. Also, the growth in the assay with A549/ATCC NSCLC was 34.3%; in the assay with 786-0 renal, 8.96% (active); in the assay with COLO 205 colon it was -49.9% (active); in the assay on DU-145 prostate it was 34%; in the assay with K-562 leukemia it was 22.3%; in the assay on MALME-3M melanoma, 24.8%. Moreover, the growth in the assay on MDA-MB-231 breast is 14.3%; with RXF 393 renal, -42.3% (active); in the assay on SF-268 CNS, 13.2%; in the assay with SF-295 CNS it was 36.1%; in the assay on SF-539 CNS it was 1.4% (active); in the assay with UACC-257 melanoma, 66.3%. In addition, in the assay on M14 melanoma, the growth is 6.8% (active).
Regarding `Cc1nc2c(nnn2-c2ccccc2)c2nc(-c3ccc(Cl)cc3)oc(=O)c12`, the growth is 116% with NCI-H23 lung; 92.8% in the assay with NCI-H226 lung; 103% with NCI-H322M lung; 115% in the assay on NCI-H460 lung; 117% in the assay with HOP-92 NSCLC; 99.7% in the assay with NCI-H522 lung. Further, the growth was 111% in the assay on A549/ATCC NSCLC; 105% with 786-0 renal; 120% in the assay with COLO 205 colon; 119% in the assay on DU-145 prostate; 112% with K-562 leukemia; 101% in the assay on MALME-3M melanoma. Also, the growth is 119% in the assay on MDA-MB-231 breast; 104% in the assay on RXF 393 renal; 103% in the assay on SF-268 CNS; 102% in the assay with SF-295 CNS; 96.8% with SF-539 CNS; 117% with UACC-257 melanoma. Also, the growth in the assay with M14 melanoma is 108%.
For `CCc1c(C)c2ccc(OCC(=O)N=Nc3c(O)[nH]c4ccccc34)c(C)c2oc1=O`, the growth was 5.58% (active) in the assay with NCI-H23 lung; 12.4% in the assay on NCI-H226 lung; -14.2% (active) with NCI-H322M lung; -46.7% (active) in the assay on NCI-H460 lung; 29.7% with HOP-92 NSCLC; -9.85% (active) in the assay on NCI-H522 lung. For the same compound, the growth with A549/ATCC NSCLC is 30.2%; in the assay on 786-0 renal, -22.9% (active); in the assay with COLO 205 colon, 31.4%; in the assay with DU-145 prostate it was 7.92% (active); in the assay on K-562 leukemia, 4.73% (active); with MALME-3M melanoma it was 42.5%. In addition, the growth was 0.841% (active) in the assay with MDA-MB-231 breast; 35.7% in the assay on RXF 393 renal; 18.4% in the assay on SF-268 CNS; -9.71% (active) in the assay with SF-295 CNS; 85% in the assay on SF-539 CNS; 28.2% in the assay with UACC-257 melanoma. Further, the growth with M14 melanoma is 3.57% (active).
As to `COC(=O)c1ccc2[nH]c(O)c(C(=Nc3ccc(N(C)C(=O)CN4CCN(C)CC4)cc3)c3ccc([N+](=O)[O-])cc3)c2c1`, the growth was 57.3% in the assay with NCI-H23 lung; 55.8% in the assay with NCI-H226 lung; 41.9% in the assay on NCI-H322M lung; 48.5% in the assay on NCI-H460 lung; 63.6% with HOP-92 NSCLC; 34.3% with NCI-H522 lung. The growth with A549/ATCC NSCLC is 72.8%; with 786-0 renal, 33.1%; with COLO 205 colon it was 43.8%; in the assay on DU-145 prostate, 47.3%; in the assay on K-562 leukemia it was 1.99% (active); in the assay with MALME-3M melanoma it was -1.29% (active). In addition, the growth in the assay on MDA-MB-231 breast is 70.2%; in the assay with RXF 393 renal, 33.9%; in the assay on SF-268 CNS, 45.3%; with SF-295 CNS, 55.2%; with SF-539 CNS, 38.9%; in the assay with UACC-257 melanoma it was 85.4%. The growth with M14 melanoma is 32.1%.
As for `O=C1/C(=N\c2cc(=O)[nH]n2S(=O)(=O)c2ccccc2)Nc2ccccc21`, the growth in the assay on NCI-H23 lung was 107%; with NCI-H226 lung it was 92.4%; with NCI-H322M lung, 105%; with NCI-H460 lung it was 105%; with HOP-92 NSCLC, 89.6%; in the assay on NCI-H522 lung, 96.7%. Moreover, the growth with A549/ATCC NSCLC was 111%; with 786-0 renal it was 106%; in the assay on COLO 205 colon, 114%; in the assay on DU-145 prostate, 108%; in the assay with K-562 leukemia, 98.7%; in the assay with MALME-3M melanoma, 95.1%. For the same compound, the growth in the assay on MDA-MB-231 breast was 96.5%; with RXF 393 renal, 101%; in the assay with SF-268 CNS it was 97.6%; in the assay with SF-295 CNS, 101%; in the assay with SF-539 CNS, 94.8%; with UACC-257 melanoma it was 123%. Besides, the growth in the assay with M14 melanoma was 91.1%.
On to `CCCCCCCCC/C(=N\NC(=O)c1ccncc1)c1ccc(O)c(O)c1O`, for which the growth in the assay with NCI-H23 lung was 21.8%; with NCI-H226 lung, 34.4%; in the assay with NCI-H322M lung, 36.1%; with NCI-H460 lung, 4.14% (active); in the assay on HOP-92 NSCLC, 46.6%; with NCI-H522 lung it was 36%. The growth in the assay on A549/ATCC NSCLC was 13.5%; in the assay on 786-0 renal, 11.1%; in the assay with COLO 205 colon it was 27.6%; with DU-145 prostate it was 27.8%; with K-562 leukemia it was 15.1%; in the assay on MALME-3M melanoma, 35.4%. The growth was 47.9% in the assay on MDA-MB-231 breast; 19.2% in the assay on RXF 393 renal; 17.6% with SF-268 CNS; 16.3% in the assay on SF-295 CNS; 7.62% (active) in the assay with SF-539 CNS; 8.98% (active) with UACC-257 melanoma. Besides, in the assay with M14 melanoma, the growth is 8.78% (active).
Regarding `CC[C@H](Nc1ncnc2nc[nH]c12)c1nc2cccc(NCc3ccc(C(=O)NO)o3)c2c(=O)n1-c1ccccc1`, the growth was 98.1% with NCI-H23 lung; 109% with NCI-H226 lung; 97.4% in the assay with NCI-H322M lung; 111% in the assay with NCI-H460 lung; 82.6% in the assay with HOP-92 NSCLC; 76.7% in the assay with NCI-H522 lung. Besides, the growth was 102% in the assay on A549/ATCC NSCLC; 94.1% with 786-0 renal; 115% in the assay with COLO 205 colon; 101% with DU-145 prostate; 102% with K-562 leukemia; 77.1% in the assay on MALME-3M melanoma. Moreover, the growth in the assay on MDA-MB-231 breast was 113%; in the assay with RXF 393 renal, 110%; with SF-268 CNS it was 84.1%; with SF-295 CNS, 102%; in the assay on SF-539 CNS it was 100%; in the assay on UACC-257 melanoma it was 102%. For the same compound, the growth in the assay on M14 melanoma is 103%.
Consider `c1cc[c]([Bi]([c]2ccccc2)[c]2ccccc2)cc1`, for which the growth with NCI-H23 lung was 93.9%; in the assay with NCI-H226 lung it was 95.8%; in the assay with NCI-H322M lung it was 88%; with NCI-H460 lung, 96.2%; in the assay with HOP-92 NSCLC, 74.1%; with NCI-H522 lung it was 104%. Further, the growth was 102% in the assay on A549/ATCC NSCLC; 94% in the assay with 786-0 renal; 105% in the assay on COLO 205 colon; 107% in the assay on DU-145 prostate; 105% in the assay with K-562 leukemia; 94% with MALME-3M melanoma. Further, the growth in the assay with MDA-MB-231 breast is 95.2%; with RXF 393 renal it was 101%; in the assay with SF-268 CNS, 104%; with SF-295 CNS, 103%; in the assay on SF-539 CNS it was 105%; in the assay on UACC-257 melanoma it was 106%. Also, in the assay with M14 melanoma, the growth was 94%.

These data come from PubChem BioAssay (NCI).
